Experimental data taken from the supplement of paper PMC3414501.
Structures can show the parent of a compound that is named as a salt. A number with no mark means an inactive call.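 The calls were made as follows: active = HIS4 sensitivity z-score above 5 vs DMSO controls; inactive = score 5 or below.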

These compounds were tested on S. cerevisiae NKY1551 his4x/his4B, sporulating (assay: HIS4 meiotic recombination assay sensitivity score (z-score vs DMSO controls); higher = stronger inhibition of sporulation/recombination, active = hit call of the paper). Details: stock concentration (mM, diluted 1:100): 7.3.
Experimental: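 NIH Clinical Collection compounds were added 1:100 from stock (about 100 µM final) to S. cerevisiae. Growth: average doubling time (AvgG) over 24 h of BY4741 (wild-type) or AD1-9 (drug-efflux-pump deficient) in rich media. HIS4: the his4x/his4B heteroallelic recombination reporter strain (SK1) was sporulated 5 h with compound at 30°C, then colony density was read on -his plates after 48 h. Sensitivity score = (compound − mean of 8 DMSO controls)/SD of DMSO controls. Hit cutoffs are >2 for growth and >5 for sporulation.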

Row | SMILES | HIS4 meiotic recombination assay sensitivity score
1 | CN1[C@@H]2CC(OC(=O)[C@H](CO)c3ccccc3)C[C@H]1[C@@H]1O[C@@H]12 (stereo not given in full) | -0.64

Same assay, conditions: stock concentration (mM, diluted 1:100): 8.9

Row | SMILES | HIS4 meiotic recombination assay sensitivity score
2 | COc1ccc(C(CN(C)C)C2(O)CCCCC2)cc1 (stereo not given) [Venlafaxine hydrochloride] | 1

Same assay, conditions: stock concentration (mM, diluted 1:100): 9

Row | SMILES | HIS4 meiotic recombination assay sensitivity score
3 | Cc1ncc2n1-c1ccc(Cl)cc1C(c1ccccc1F)=NC2 [Midazolam hydrochloride] | 4.65

Same assay, conditions: stock concentration (mM, diluted 1:100): 9.7

Row | SMILES | HIS4 meiotic recombination assay sensitivity score
4 | CN1CCC(c2ccc(F)cc2)C(COc2ccc3c(c2)OCO3)C1 (stereo not given) [Methyl paroxetine] | 10.7 (active)

Same assay, conditions: stock concentration (mM, diluted 1:100): 9.8

Row | SMILES | HIS4 meiotic recombination assay sensitivity score
5 | CN1CC[C@]2(c3cccc(O)c3)Cc3nc4ccccc4cc3C[C@H]2C1 | 0.28

Same assay, conditions: stock concentration (mM, diluted 1:100): 9.9

Row | SMILES | HIS4 meiotic recombination assay sensitivity score
6 | CCCCCCCCCOc1ccc2[nH]cc(CCN)c2c1 [5-Nonyloxytryptamine] | -2.09

Same assay, conditions: stock concentration (mM, diluted 1:100): 10

Row | SMILES | HIS4 meiotic recombination assay sensitivity score
7 | C[N+]1(C)CCN(c2ccccc2)CC1 [Dimethylphenylpiperazinium Iodide] | -0.3
8 | C[C@]12Cc3c[nH]nc3C[C@@H]1CC[C@@H]1[C@@H]2CC[C@@]2(C)[C@H]1CC[C@]2(C)O [Stanozolol] | -0.39
9 | c1ccc2c(c1)Nc1ccccc1S2 [Phenothiazine] | 2.62
10 | CC[C@]1(O)CC[C@H]2[C@@H]3CCC4=CCCC[C@@H]4[C@H]3CC[C@@]21C [Ethylestrenol] | 1.02
11 | O=c1c2ccccc2[se]n1-c1ccccc1 [Ebselen] | -0.37
12 | C[C@]12CC[C@H]3[C@@H](CCC4=CC(=O)CC[C@@]43C)[C@@H]1CC[C@@H]2O [Testosterone] | -0.83
13 | CN1C(=O)CN=C(c2ccccc2)c2cc([N+](=O)[O-])ccc21 [Nimetazepam] | -0.26
14 | COc1cccc(C2(O)CCCCC2CN(C)C)c1 (stereo not given) [Tramadol] | -2.65
15 | COc1cc(N)c(Cl)cc1C(=O)NC1CN2CCC1CC2 (stereo not given) [Zacopride] | -2.43
16 | c1ccc(Cn2ccnc2)cc1 [1-Benzylimidazole] | -0.23
17 | COc1ccc(CCN)cc1OC [Homoveratrylamine] | -1.74
18 | CCN(C(C)=O)c1cccc(-c2ccnc3c(C#N)cnn23)c1 [Zaleplon] | -0.58
19 | C[C@]12CCC(=O)C=C1CC[C@@H]1[C@@H]2CC[C@@]2(C)[C@H]1CC[C@]2(C)O [Methyltestosterone] | 2.7
20 | CN1C(=O)CN=C(c2ccccc2)c2cc(Cl)ccc21 [Diazepam] | 2.18
21 | Oc1cc2c(cc1O)[C@H]1c3ccccc3CN[C@@H]1CC2 | 2.29
22 | NCCc1ccccn1 [2-(2-aminoethyl)pyridine] | -0.1
23 | CNC1CC(c2ccc(Cl)c(Cl)c2)c2ccccc21 (stereo not given) [Indatraline] | -0.83
24 | CC[C@@H]1C=CC=CC[C@H](C)[C@@H](O)[C@@H](C)C(=O)[C@H](C)[C@@H](O)[C@H](C)C(=O)[C@H](C)[C@@H](O)[C@H](C)C=CC(=O)O[C@H]2[C@@H](C)[C@@H](CC1)O[C@@]1(CC[C@@H](C)[C@@H](C[C@H](C)O)O1)[C@@H]2C [Oligomycin c] | 0.21
25 | COC(=O)N1CCN(C(=O)Cc2ccc(Cl)c(Cl)c2)C(CN2CCCC2)C1 (stereo not given) | -0.89
26 | CCCN1C[C@H](CSC)C[C@@H]2c3cccc4[nH]cc(c34)C[C@H]21 [Pergolide mesylate] | -0.45
27 | O=C(O)C(Cl)Cl [Dichloroacetic acid] | -0.62
28 | c1cncc([C@@H]2CCCN2)c1 [Nornicotine] | -1.18
29 | O=C1CN=C(c2ccccc2)c2cc([N+](=O)[O-])ccc2N1 [Nitrazepam] | -0.13
30 | FC(F)(F)c1cccc(N2CCNCC2)c1 | 8.84 (active)
31 | Oc1ccc2c3c1O[C@H]1c4[nH]c5ccccc5c4C[C@@]4(O)[C@@H](C2)N(CC2CC2)CC[C@]314 [Naltrindole] | -0.51
32 | CN=C1CN(O)C(c2ccccc2)=c2cc(Cl)ccc2=N1 [Chlordiazepoxide] | -1.07
33 | C[C@]12CC[C@H](O)CC1=CC[C@@H]1[C@@H]2CC[C@]2(C)C(=O)CC[C@@H]12 [Dehydroepiandrosterone] | 3.07
34 | O=C1Nc2ccc(Cl)cc2C(c2ccccc2Cl)=NC1O (stereo not given) [Lorazepam] | 0.95
35 | CNCC(O)c1ccc(O)cc1 (stereo not given) [Synephrine] | -1.28
36 | CS(=O)(=O)Nc1ccc(Cc2noc(-c3ccc4[nH]cc(CCN)c4c3)n2)cc1 | -0.76

Same assay, conditions: stock concentration (mM, diluted 1:100): 10.1

Row | SMILES | HIS4 meiotic recombination assay sensitivity score
37 | C=C(C)CN1CC[C@]23c4c5ccc(O)c4O[C@H]2c2[nH]c4ccccc4c2C[C@@]3(O)C1C5 | 3.9
38 | C[N+]1(CCC(C(N)=O)(c2ccccc2)c2ccccc2)CCCCC1 [Fenpiverinium bromide] | -1.06
39 | CC[C@@H](C(N)=O)N1CCCC1=O [Levetiracetam] | -0.77
40 | COc1ccc2[nH]cc(C3=CCNCC3)c2c1 | 3.92
